# Measured values taken from ChEMBL document CHEMBL3988442, “University of Dundee, Small-Polar-MMV Screening Library” (2021).
# The whole screen tested about 69,000 compounds, of which about 950 (1.4%) showed an effect of 50% or more. Only a selection was taken, and strong results are over-represented in it overall.
# Tested on: Mycobacterium tuberculosis
# Assay: Cornell M. t heat shock assay; further: in the data most compounds retested in dose-response had high values
# Type: functional, organism-based
# Set-up: dose or concentration left out as unconfirmed
row,SMILES,Percent Effect [%]
1,CCCn1cc(-c2cc(-c3cc(CC)n[nH]3)c(C#N)c(N)n2)c(C)n1,41.25
2,O=C(CCn1cc(Cl)cn1)N1C[C@@H]2CC[C@H](C1)N(Cc1ccccn1)C2,7.885
3,Cn1cc(CN2C[C@@H]3COC[C@@H](C(=O)N4CCCCO4)[C@@H]3C2)cn1.O=C(O)C(F)(F)F.O=C(O)C(F)(F)F,6.742
4,Cc1nn(C)cc1CN(Cc1ccccn1)Cc1ccccc1Cl,53.11
5,O=C(O)C(F)(F)F.O=C(O)C(F)(F)F.O=C1CO[C@@H]2CN(Cc3ccsc3)C[C@H]2N1Cc1ccncc1,1.203
6,CCOc1ccc(CN2CCc3nc4ccsc4c(=O)n3CC2)cc1.Cl,16.23
7,Cc1cc(NCCO)nc(-c2ccccc2O)n1,5.939
8,COCC(=O)NC1CC2(CCN(CCN(C)C)CC2)c2ccccc21 (stereo not drawn),10.28
9,Cc1nnsc1CN1C[C@H]2CC[C@@H]1CN(Cc1ccccn1)C2,-2.005
10,CCC(C)(N)c1nc(C(C)C)cc(=O)[nH]1.Cl (stereo not drawn),7.893
11,COc1c[nH]c(C(=O)Nc2nc(C(C)(C)C)cs2)cc1=O,39.24
12,Cc1cc(CN2CC[C@H]3C(=O)N(c4ccccc4)CCO[C@H]3C2)no1.O=C(O)C(F)(F)F,-6.692
13,CC(C)c1cc(NCC(O)CO)n2nccc2n1 (stereo not drawn),7.568
14,COC(=O)CSc1nnc(CCNC(=O)OC(C)(C)C)o1,12.63
15,Cc1cc2nc(C(C)C)cc(NCCc3ccncc3)n2n1,5.483
16,CN(C)C(=O)[C@@H]1C[C@@H]2CCN(Cc3nccs3)C[C@@H]2O1.O=C(O)C(F)(F)F,-1.901
17,Cl.Clc1cccc(N[C@H]2CCCN[C@H]2Cc2ccccc2)c1,104.4
18,Cc1ccc2c(c1)CN(C(=O)c1ccncc1)C(CN(C)C)CO2.Cl (stereo not drawn),-12.12
19,Cc1ccc(CN2CCC3(CC2)C(=O)N(C)c2ccccc23)s1.O=C(O)C(F)(F)F,67.96
20,O=C(O)C(F)(F)F.O=C1CCCN1Cc1nnc2n1CCN(Cc1ccco1)CC2,8.62
21,COc1ccc(C2CCCCCN2S(=O)(=O)N(C)C)cc1 (stereo not drawn),68.3
22,Cc1noc(CS(=O)(=O)C(C)C(=O)N(C)c2ccccc2)n1 (stereo not drawn),6.585

row,SMILES,Percent Effect [%]
1,CN1CC[C@H]2[C@H](C[C@@H](CN3CCCC3)N2c2nccs2)C1.O=C(O)C(F)(F)F.O=C(O)C(F)(F)F.O=C(O)C(F)(F)F,17.76
2,Cl.O=C(c1ccnc(C2CCNCC2)c1)N1CCCOCC1,-3.625
3,FC1(F)CCN(Cc2cccnc2)CC12CCN(c1ccccc1)C2.O=C(O)C(F)(F)F.O=C(O)C(F)(F)F.O=C(O)C(F)(F)F (stereo not drawn),107.1
4,CO[C@@H]1CCN(Cc2ccoc2)C[C@@H]1Cc1ccccc1.O=C(O)C(F)(F)F,28.11
5,c1cnn(CC2CN(c3ncnc4ccsc34)CCO2)c1 (stereo not drawn),105.5
6,COc1cc([C@@H]2N[C@H](c3nccs3)Cc3ccsc32)cc(OC)c1OC,-5.187
7,CCCc1cc(C(=O)NCCC2=CCCCC2)[nH]n1,8.132
8,Cc1cc(NCCNc2ncccc2C)n2nc(C)cc2n1,16.17
9,NC1(c2nc(-c3ccccc3)cc(=O)[nH]2)CCCC1,-2.897
10,CC(=O)Nc1cc(C2CC2)nn1-c1nc(C)c(C)c(=O)[nH]1,27.84
11,O=C(C1CC(F)(F)C1)N1C[C@@H]2CN(CC3CC3)CCO[C@@H]2C1.O=C(O)C(F)(F)F,-22.01
12,CN(C)[C@@H]1CN(Cc2ccc(O)cc2)C[C@H]1c1cn(C)c2ccccc12.Cl,10.72
13,CCCn1ncc(-c2ccnc(N[C@@H]3C[C@@H]4CC[C@H]3C4)n2)c1C,50.09
14,CCCc1nc(CNC(C)Cn2cccn2)cs1 (stereo not drawn),69.81
15,Cn1cc(CN2CCCC23CCN(C(=O)c2cccs2)CC3)cn1.O=C(O)C(F)(F)F,-13.39
16,COCC1CN(CC2CC2)Cc2nccn2C1.O=C(O)C(F)(F)F (stereo not drawn),-7.797
17,O=S1(=O)C[C@@H]2[C@H](C1)N(Cc1cc(Cl)cc(Cl)c1)CCN2CCO,-5.541
18,Cc1ccc(CNC(CN2CCN(C)CC2)c2ccccc2)cc1C (stereo not drawn),7.265
19,Cc1ccc(-c2ccc(C3CNCCO3)nc2)cc1.Cl (stereo not drawn),-12.85
20,Cc1cc(N2CCN(C(=O)[C@@H]3C[C@@H]4C=C[C@H]3C4)CC2)cc(C)n1,-20.18
21,OCC1CCCN1c1cc(N2CCN(c3ccccn3)CC2)ncn1 (stereo not drawn),0.3449
22,CN1CC(=O)N(c2ccsc2)CC12CCN(C(=O)N1CCCC1)C2.O=C(O)C(F)(F)F (stereo not drawn),-15.35

row,SMILES,Percent Effect [%]
1,CN(C)C(=O)c1ccc2c(c1)N(C)C(CC(=O)NCc1ccno1)CO2 (stereo not drawn),79.27
2,COCCO[C@@H]1CCN(C(=O)c2ccc(C)o2)[C@@H]1Cc1cccnc1.O=C(O)C(F)(F)F,104.5
3,CCNC(=O)Cc1ccc(NC(=O)NC(CC)c2ccncc2)cc1 (stereo not drawn),-2.186
4,CN(C)S(=O)(=O)c1ccc(-c2nc(C#N)c(NC3CCCCC3)o2)o1,5.856
5,CNC(=O)CN1CC[C@H]2CN(C(=O)c3ccccc3F)C[C@H]2C1.O=C(O)C(F)(F)F,-22.98
6,CC(C)CCC1=NC2(CCN(C(=O)N3CCN(C)CC3)CC2)C(=O)N1,15.27
7,O=S(=O)(NCCNc1ccc(-n2cccc2)nn1)c1ccccc1,100.9
8,Cc1cccc(-c2nnn3c2COC(CNCc2nccs2)C3)c1.O=C(O)C(F)(F)F (stereo not drawn),-29.09
9,Cc1noc(NC(=O)CCNC(=O)c2ccc(Br)cc2)n1,-35.97
10,CNC(=O)[C@H]1C[C@@H]2CCN(Cc3ccncc3)C[C@H]2O1.O=C(O)C(F)(F)F.O=C(O)C(F)(F)F,-3.411
11,CC(C)COC(=O)N1CC(=O)N(CCCc2ccccc2)CC(O)C1 (stereo not drawn),54.63
12,C=C(C)COc1cccc(CNCc2nc3ccccc3c(=O)[nH]2)c1,22.25
13,CCc1nnc(CN(C)c2nc(C(C)C)nc3c2cnn3C)o1,106.1
14,CC(NCCCN1CCCC1=O)c1ccc(F)cc1N(C)C (stereo not drawn),87.91
15,Cc1ccc(N2CC[C@@H]3[C@@H]2CCN3C(=O)Cc2cccs2)nn1.O=C(O)C(F)(F)F,1.861
16,NCC(c1ccccc1)N1CCc2sccc2C1 (stereo not drawn),4.411
17,COCC1c2nnn(CC3CC3)c2CCN1C(=O)c1cc(C)on1 (stereo not drawn),9.302
18,CNC(=O)[C@H]1CO[C@H]2CCN(Cc3ccc4ccccc4n3)C[C@H]2C1.O=C(O)C(F)(F)F.O=C(O)C(F)(F)F,-6.104
19,Cc1csc(CN(C)C2CCN(c3sccc3C#N)C2=O)n1 (stereo not drawn),-26.99
20,CC(C)c1nn(C)c(Cl)c1CNCc1ccc2c(c1)OCO2.Cl,15.25
21,Cc1nnc(N2CC[C@H]3C[C@H](C(=O)N(C)C)O[C@@H]3C2)s1.O=C(O)C(F)(F)F,7.027
22,O=C(c1nn(-c2ccccc2F)cc1O)N1CCCC1,42.43

row,SMILES,Percent Effect [%]
1,CCOCC1CC2(CCN(C(=O)c3ncccn3)CC2)CO1 (stereo not drawn),-17.44
2,COCCN1CCC2(CC1)CN(C(=O)c1ccco1)CCO2.O=C(O)C(F)(F)F,-23.42
3,COc1cc(CNCc2ccnc(N3CCCC3)c2)cc(OC)c1.Cl,5.029
4,Cc1cc(C)c(CNC(=O)NCC2CCOC2)c(=O)[nH]1 (stereo not drawn),-20.09
5,CC(=O)N1[C@H](CN(C)C)C[C@@H]2CN(C(=O)c3cccn3C)CC[C@@H]21.O=C(O)C(F)(F)F,-10.3
6,CC(C)c1nnc(N2C[C@@H]3CC[C@H](C2)N(Cc2ccccc2)C3)s1,34.82
7,O=C(O)C(F)(F)F.O=C(c1cccnc1)N1CCC2(CCN(C(=O)N3CCCC3)CC2)C1,2.065
8,Fc1ccc(OCc2nnc([C@H]3CCN(Cc4ccncc4)C3)o2)cc1,43.75
9,CCOc1nc2cccnc2n(CC(=O)NCCOC)c1=O,5.103
10,CC(NC(=O)NCc1ccccc1)(C(=O)O)c1ccco1 (stereo not drawn),-8.455
11,Cc1cc(NC(=O)c2ccc(C)c(F)c2)[nH]n1,1.383
12,O=C1CN(Cc2nnc(-c3ccc(Br)o3)o2)CCN1,51.83
13,COc1ccc(NC(=O)CCc2c(C)nc3cc(O)nn3c2C)cn1,61.44
14,CC(C)c1cc(C(=O)N2CCCC(n3cncn3)C2)n[nH]1 (stereo not drawn),-20.76
15,CCCn1ncc(-c2ccnc(NC3CCCc4ccccc43)n2)c1C (stereo not drawn),27.79
16,C[C@]1(O)CN(Cc2ncccc2F)CC[C@@H]1Oc1cccc(F)c1,32.25
17,O=C1CN(Cc2nnc(-c3ccc(Br)cc3)o2)CCN1,1.317
18,COc1c(C2CCCN2CC(=O)Nc2cc(C)no2)c(C)nn1C (stereo not drawn),8.972
19,Cc1cccc(CN2CCCn3c(nnc3Cn3cccn3)C2)n1.O=C(O)C(F)(F)F,-30.89
20,Cc1cccc(CNC(Cc2ccsc2)c2nc(C)c(C)s2)n1.Cl (stereo not drawn),106.6
21,COc1ccc(NC(=O)N(CCO)Cc2ccsc2)c(OC)c1,-10.14
22,Cc1nc(CN2CCCC2c2ccsc2)nc2ccccc12 (stereo not drawn),40.46
